From PubChem
The list is not random: actives were taken first. Their share in the collection is about 2.2%.
BaF3 tox: counter-screen for JAK2V617F inhibitors: parental Ba/F3 viability inhibitors; CellTiter-Glo ATP luminescence; inhibition, % at 5.6 µM; 220,000 tested, 1.1% active; AID 1486;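 active means inhibition above a per-campaign cutoff, the mean inhibition of all tested compounds plus 3 SD, cut at about 27% in these data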
aSyn 5UTR inh: MLPCN primary screen, SNCA 5' untranslated region; alpha-synuclein 5'UTR reporter, inhibitor activity; inhibition, % (tested at 7.5 µM); 300,000 tested, 0.82% active; AID 1813; in the data active means inhibition above about 60%; inconclusive means no clear call, values can overlap the other calls;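 further: H4 neuroglioblastoma cells stably carrying SNCA 5'UTR luciferase fusion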
IEC-6 tox-1: counter-screen for KLF5 inhibitors: cytotoxicity in IEC-6 cells; IEC-6 cytotoxicity, luminescence viability; inhibition, % at 5 µM; 290,000 tested, 0.78% active; AID 1825
KLF5 inhibitor: suppresses KLF5 promoter-driven expression; DLD-1 KLF5 promoter-luciferase reporter, luminescence; inhibition, % at 5 µM; 290,000 tested, 0.23% active; AID 1700;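 active means inhibition above a per-plate limit of that plate's mean compound inhibition plus 3 SD, cut at about 60% in these data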;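 further: higher means less KLF5 promoter-driven luciferase light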
Ba/F3 V617F tox: reduce viability of Ba/F3 cells dependent on JAK2V617F; Ba/F3 EpoR-JAK2V617F viability, ATP luminescence; inhibition, % at 5.6 µM; 220,000 tested, 1.1% active; AID 1446;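 active means inhibition above the campaign mean plus 3 SD over all tested compounds, cut at about 24% in these data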;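 further: cytokine-independent growth of Ba/F3 cells driven by EpoR plus mutant JAK2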
APP 5UTR inh: APP translation inhibition; SH-SY5Y APP 5'UTR-luciferase reporter, luminescence; 190,000 tested, 0.82% active; inhibition, % at 2 µM;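 active means inhibition above a set limit, derived from the sample mean plus 3 SD, cut at about 45% in these data; inconclusive means one replicate passes the limit while the other fails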
BaF3 parental 2: reduces parental Ba/F3 viability, JAK2V617F counter-screen; 580 tested, 31% active; AID 1520; inhibition, % at 5.6 µM; CellTiter-Glo luminescence; cells kept alive by added IL-3; shares compounds with Ba/F3 V617F tox;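 active means cell growth inhibition above the hit limit set in the earlier mutant JAK2 cell screen, cut at about 27% in these data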
JAK2V617F confrm: Ba/F3 EpoR-JAK2V617F viability loss, confirmation. shares compounds with Ba/F3 V617F tox. AID 1521. inhibition, % at 5.6 µM. CellTiter-Glo luminescence. 580 tested, 66% active;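 active means mean inhibition above the hit cutoff derived in the earlier primary screen, cut at about 25% in these data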;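 further: higher means lower luminescence from reduced cell ATP and viability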
KLF5 confirm: confirmation of KLF5 inhibitors | shares compounds with KLF5 inhibitor | inhibition, % at 4 µM | 610 tested, 79% active | DLD-1 KLF5 promoter firefly luciferase reporter, luminescence | AID 1834;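 active means inhibition above a set limit taken from the earlier primary screen, cut at about 63% in these data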
IEC-6 tox-2: kills rat IEC-6 cells in KLF5 counter-screen; inhibition, % at 4 µM; IEC-6 rat intestinal cells, viability luminescence; AID 1905; 610 tested, 56% active; shares compounds with KLF5 inhibitor; in the data active means inhibition above about 23%;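 further: cells exposed to compounds for 48 hours before viability read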
IEC-6 tox confirm: IEC-6 cytotoxicity, confirmation assay; IEC-6 rat intestinal epithelial viability, luminescence; AID 1907; shares compounds with IEC-6 tox-1; 1,900 tested, 63% active; inhibition, % at 5 µM
Numbers stand for hits; - = inactive; ? = inconclusive; . = no result given. Unless noted, no stated cut-off is given here; in the data, active means inhibition above about 22%; inactive means the rest.

SMILES	BaF3 tox	aSyn 5UTR inh	IEC-6 tox-1	KLF5 inhibitor	Ba/F3 V617F tox	APP 5UTR inh	KLF5 confirm	IEC-6 tox-2	others
O=C1CCCN1c1ccc(S(=O)(=O)Nc2ccc3c(c2)OCCO3)cc1	73	-	79	78	82	-	70	41	IEC-6 tox confirm=50
C=CCN1/C(=C2/SC(=S)N(C)C2=O)Sc2ccccc21	.	-	-	-	.	.	.	.
CC(=NCCc1c(C)[nH]c2ccc(OC(F)(F)F)cc12)C1=C(O)CC(c2ccccc2)CC1=O (stereo unspecified)	-	-	-	-	-	-	.	.
COC(=O)N(C)c1nc2ccccc2s1	-	-	-	-	-	-	.	.
O=c1cnn([C@@H]2O[C@H](CO)[C@@H](O)[C@H]2O)c(=O)[nH]1	-	-	-	-	36	-	.	.	BaF3 parental 2=-;JAK2V617F confrm=68
COc1ccc2c(c1)sc1nc(-c3ccccc3)cn12	69	105	76	72	70	86	103	70	IEC-6 tox confirm=55
COc1cc(OC)cc(N(C(=O)CNC(=O)c2ccco2)C(C(=O)NCC2CCCO2)c2ccccc2)c1 (stereo unspecified)	.	-	-	65	.	.	-	-
c1ccc(-c2noc(-c3ccccc3-c3ccccc3)n2)cc1	-	-	-	-	-	-	.	.
CC(C)[C@H](NC(=O)c1nn(Cc2ccccc2)c(=O)c2ccccc12)C(=O)O	.	-	-	-	.	.	.	.
CCOc1ccc(C2=Nn3c(nnc3-c3ccccc3OC)SC2)cc1	93.1	108.9	95.5	82.5	96.0	94.9	94.2	84.1	IEC-6 tox confirm=82.9
CC(=O)Nc1ccc(C2=NN(Cc3nnc(-c4ccccc4)o3)C(=O)SC2)cc1	-	-	-	-	-	-	.	.
COc1cc(C(=O)N/N=C/c2cc([N+](=O)[O-])cs2)cc(OC)c1OC	77	-	78	79	81	95	76	59
CCOCCCNc1ncnc2c1[nH]c1ccccc12	-	-	-	-	-	-	.	.
CCCCn1c(N)c(N(CCC(C)C)C(=O)c2ccc([N+](=O)[O-])s2)c(=O)[nH]c1=O	.	-	.	.	.	.	.	.
COc1cccc(/C=C/C(=O)OCC(=O)Nc2ccc(N3CCOCC3)cc2)c1OC	-	-	-	-	42	-	.	.	BaF3 parental 2=-;JAK2V617F confrm=-
Cn1cc([N+](=O)[O-])c(C(=O)Nc2cc(Oc3ccccc3)cc([N+](=O)[O-])c2)n1	-	-	23	-	26	97	.	.	BaF3 parental 2=32;JAK2V617F confrm=99;IEC-6 tox confirm=-
CC(C)Oc1ccc(S(=O)(=O)N2CCOCC2)cc1NC(=O)C1=COCCO1	.	-	.	.	.	.	.	.
COc1ccc(NC(=O)CCCn2cnc3ccccc3c2=O)c(OC)c1	.	-	-	-	.	.	.	.
COc1cc(CN(C)c2ncnc3sccc23)ccc1OC(F)F	.	-	-	-	.	.	.	.
Cc1ccc(S(=O)(=O)CCC(=O)OC(C)C(=O)N2CCc3ccccc32)cc1 (stereo unspecified)	.	-	.	.	.	.	.	.
CN(C)S(=O)(=O)c1ccc(-c2csc(N/N=C/c3ccc(O)cc3)n2)cc1	-	-	-	-	45	.	.	.	BaF3 parental 2=49;JAK2V617F confrm=94
CC(=O)N(C)C1=C(N2CCOCC2)C(=O)c2ccccc2C1=O	101	76	-	85	101	-	84	-
CSc1ccccc1OCc1cc(C(=O)N(C)Cc2cnccn2)no1	.	-	-	-	.	.	.	.
O=C(NCc1ccccc1)C1=C[C@@H](c2csc3ccccc23)C[C@@H](OCCCCO)O1	57	95	30	70	25	-	-	-	IEC-6 tox confirm=-
O=C(NCc1cccc(F)c1)C1CCC(=O)N(C2CC2)C1 (stereo unspecified)	.	-	-	-	.	.	.	.
CCCC1O[C@@H]2CC3C4CCC5=CC(=O)C=C[C@]5(C)C4C(OC(C)=O)C[C@]3(C)[C@]2(C(=O)COC(C)=O)O1 (stereo partly specified)	-	-	-	-	25	-	.	.	BaF3 parental 2=-;JAK2V617F confrm=28
COc1cccc(/C=N/NC(=O)c2[nH]nc3c2CCc2ccccc2-3)c1	-	-	23	-	29	.	.	.	BaF3 parental 2=44;JAK2V617F confrm=92;IEC-6 tox confirm=43
COC(=O)CCCCCCCCCC[N+]1(C)CCCCC1	-	-	-	-	-	-	.	.
